Experimental findings from PubChem BioAssay (NCI) are described below.

This is part of a sample that, as a whole, favours compounds with a hit. Of some 83,000 tested, about 20% had one in any assay.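 96-well plates, one dose, 48 hours. Percent growth reported; active if below 10.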 Values without a mark were called inactive. Calls of active or inactive are those of the source.

Some test systems named below: SR leukemia; RPMI-8226 leukemia; OVCAR-8 ovarian; OVCAR-4 ovarian; SK-OV-3 ovarian; IGROV1 ovarian; OVCAR-3 ovarian; HS 578T breast; NCI/ADR-RES ovarian; T-47D breast; MDA-MB-435 melanoma; SW-620 colon; MCF7 breast; HCT-116 colon; HCC-2998 colon; KM12 colon; OVCAR-5 ovarian; BT-549 breast.
What all share (experiment): NCI-60 one-dose screen, 48 h (100 = growth as untreated, 0 = no growth, -100 = all killed)
What all share (settings): 10 µM unless noted

For `C=CC1CN2CCC1CC2C(O)c1ccnc2ccc(OC)cc12` (centres undefined), the growth in the assay with SR leukemia is 113%; in the assay on RPMI-8226 leukemia, 108%; with OVCAR-8 ovarian, 88.4%; in the assay on OVCAR-4 ovarian it was 102%; in the assay with SK-OV-3 ovarian it was 93.9%; with IGROV1 ovarian, -5.34% (active). Moreover, the growth in the assay with OVCAR-3 ovarian is 105%; with HS 578T breast it was 99.9%; with NCI/ADR-RES ovarian it was 107%; in the assay on T-47D breast it was 102%; with MDA-MB-435 melanoma it was 100%; in the assay with SW-620 colon, 105%. The growth was 91% in the assay on MCF7 breast, 49.8% in the assay on HCT-116 colon, 155% in the assay with HCC-2998 colon and 112% in the assay on KM12 colon.

As for `Cc1ccc(C(=O)C(Br)C(Br)c2ccccc2)cc1` (centres undefined), the growth was 48.2% with RPMI-8226 leukemia; 96.6% with OVCAR-8 ovarian; 102% with OVCAR-5 ovarian; 71.9% in the assay on OVCAR-4 ovarian; 114% with SK-OV-3 ovarian; 62.5% with IGROV1 ovarian. In addition, the growth is 61.7% in the assay with OVCAR-3 ovarian; 98.2% in the assay on HS 578T breast; 105% with NCI/ADR-RES ovarian; 71.5% in the assay on T-47D breast; 104% in the assay with BT-549 breast; 99.8% in the assay with MDA-MB-435 melanoma. For the same molecule, the growth in the assay with SW-620 colon was 27.8%; with MCF7 breast, 25.7%; in the assay on HCT-116 colon, -65.7% (active); with HCC-2998 colon it was 116%; in the assay with KM12 colon, 99.1%.

As to `CCOc1ccc(Br)cc1/C=C(\C#N)c1ccc([N+](=O)[O-])cc1`, the growth in the assay on RPMI-8226 leukemia is 84.7%; with OVCAR-8 ovarian, 70%; with OVCAR-5 ovarian it was 94.6%; in the assay with OVCAR-4 ovarian, 45.2%; in the assay with SK-OV-3 ovarian it was 44.4%; in the assay with IGROV1 ovarian it was 71.4%. In addition, the growth is 65.8% in the assay on OVCAR-3 ovarian; 7.59% (active) in the assay on HS 578T breast; 85.2% with NCI/ADR-RES ovarian; 66.4% with T-47D breast; 96.5% with BT-549 breast; 85% with MDA-MB-435 melanoma. In addition, the growth in the assay with SW-620 colon was 86.6%; in the assay on MCF7 breast it was 23.4%; in the assay on HCT-116 colon, 67.9%; in the assay on KM12 colon, 94.5%.

In the case of `Cc1c(CN(C)C)cc(C(C)C)cc1C(C)C`, the growth is 94.5% in the assay with RPMI-8226 leukemia; 106% in the assay on OVCAR-8 ovarian; 115% in the assay with OVCAR-5 ovarian; 98.8% with OVCAR-4 ovarian; 112% in the assay with SK-OV-3 ovarian; 119% with IGROV1 ovarian. Further, the growth was 120% in the assay with OVCAR-3 ovarian; 124% with HS 578T breast; 104% in the assay on NCI/ADR-RES ovarian; 131% in the assay with T-47D breast; 118% with BT-549 breast; 111% with MDA-MB-435 melanoma. The growth in the assay on SW-620 colon was 104%; with MCF7 breast it was 96.7%; in the assay with HCT-116 colon it was 104%; in the assay on HCC-2998 colon, 104%; with KM12 colon, 114%.

On to `Cc1ccc(C(=O)Nc2ccc(CN3CCN(C)CC3)c(C(F)(F)F)c2)cc1C#Cc1cncc2ncccc12`, for which the growth in the assay with RPMI-8226 leukemia was -53.5% (active); with OVCAR-8 ovarian, -76.8% (active); in the assay with OVCAR-5 ovarian, -93.9% (active); with OVCAR-4 ovarian, -87.5% (active); in the assay with SK-OV-3 ovarian it was -12.6% (active); in the assay with IGROV1 ovarian, -82.7% (active). The growth in the assay with OVCAR-3 ovarian was 24.8%; in the assay with HS 578T breast, -32.4% (active); with NCI/ADR-RES ovarian it was 4.19% (active); in the assay with BT-549 breast, -82.3% (active); with MDA-MB-435 melanoma it was -93.3% (active); in the assay on SW-620 colon, -66.6% (active). Besides, the growth is -65.4% (active) in the assay on MCF7 breast, -84.7% (active) in the assay with HCT-116 colon, 34.8% with HCC-2998 colon and -81.6% (active) in the assay on KM12 colon.

With `CCOC(=O)C1=C(C(F)(F)F)NC(=O)NC1CN1C(=O)c2ccccc2C1=O` (centres undefined), the growth is 82.6% with RPMI-8226 leukemia; 114% in the assay with OVCAR-8 ovarian; 94.2% in the assay with OVCAR-5 ovarian; 110% with OVCAR-4 ovarian; 121% in the assay on SK-OV-3 ovarian; 122% in the assay on IGROV1 ovarian. Moreover, the growth in the assay on OVCAR-3 ovarian is 129%; in the assay on HS 578T breast it was 111%; with NCI/ADR-RES ovarian, 107%; in the assay with T-47D breast, 111%; in the assay with BT-549 breast, 108%; in the assay with MDA-MB-435 melanoma, 108%. The growth with SW-620 colon was 105%; in the assay on MCF7 breast, 108%; with HCT-116 colon it was 112%; in the assay with HCC-2998 colon, 101%; in the assay with KM12 colon it was 115%.

For `COC(=O)c1cc(=O)nc(N/N=C/c2ccccc2O)s1`, the growth is 87.9% with RPMI-8226 leukemia; 97.5% with OVCAR-8 ovarian; 104% in the assay with OVCAR-5 ovarian; 50.8% with OVCAR-4 ovarian; 103% with SK-OV-3 ovarian; 88.6% in the assay with IGROV1 ovarian. Also, the growth was 88.6% in the assay on OVCAR-3 ovarian; 108% in the assay on HS 578T breast; 89.3% with NCI/ADR-RES ovarian; 73.1% in the assay with T-47D breast; 94.7% with BT-549 breast; 100% with MDA-MB-435 melanoma. For the same molecule, the growth with SW-620 colon was 106%; in the assay on MCF7 breast, 5.18% (active); in the assay with HCT-116 colon, 58.7%; in the assay on HCC-2998 colon, 89.1%; in the assay on KM12 colon, 95.3%.

On to `CCOc1ccc(/C=N/NC(=O)c2cccc3ccccc23)cc1OCC`, for which the growth in the assay on RPMI-8226 leukemia was 83.8%; in the assay with OVCAR-8 ovarian it was 105%; in the assay on OVCAR-5 ovarian, 104%; in the assay on OVCAR-4 ovarian, 91.9%; in the assay on SK-OV-3 ovarian, 99.2%; with IGROV1 ovarian, 108%. The growth with OVCAR-3 ovarian is 96.4%; in the assay on HS 578T breast, 98.6%; in the assay with NCI/ADR-RES ovarian, 97.9%; in the assay with T-47D breast, 86.1%; in the assay on BT-549 breast, 86.5%; in the assay on MDA-MB-435 melanoma, 111%. The growth with SW-620 colon is 105%; with MCF7 breast, 92.9%; with HCT-116 colon it was 103%; with HCC-2998 colon, 105%; in the assay with KM12 colon, 103%.

With `CCN(CC)CCOC(=O)c1cccnc1`, the growth with RPMI-8226 leukemia is 91.4%; in the assay on OVCAR-8 ovarian, 97.6%; with OVCAR-5 ovarian, 96.4%; in the assay with OVCAR-4 ovarian, 90.1%; in the assay on SK-OV-3 ovarian, 96.1%; with IGROV1 ovarian, 103%. In addition, the growth with OVCAR-3 ovarian is 107%; in the assay on HS 578T breast, 92%; in the assay on NCI/ADR-RES ovarian, 101%; in the assay on T-47D breast it was 96.6%; with BT-549 breast it was 105%; in the assay on MDA-MB-435 melanoma, 96.3%. Moreover, the growth is 103% in the assay on SW-620 colon, 95.1% in the assay with MCF7 breast, 98.1% in the assay on HCT-116 colon and 103% in the assay with KM12 colon.
